# Test results from ChEMBL document CHEMBL1201862, “PubChem BioAssay data set” (2004).
# About 3,700 (6.5%) of roughly 57,000 sequences were called active. Cut-off read from the data, not from the text of the source: active = GI50 up to about 1.1 µM and inactive = higher. A selection follows. Potency and affinity values are given separately.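 Values below derive from 48-hour exposures of cells grown in 96-well plates, with endpoints linearly interpolated between the two concentrations bracketing the appropriate inhibition level. GI50: concentration for 50% inhibition of growth.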
# System: IGROV-1
# Assay: NCI tumour cell line growth inhibition, 48 h
row,Substance,GI50
1,"[Bis(aminomethyl)pentamethylenesilane]dichloropaltinum(II), CHEMBL2146202",41.9 µM
2,"[Bis(aminomethyl)pentamethylenesilane]tetrachloropaltinum(IV), CHEMBL2146204",10.5 µM
3,"CISPLATIN, CHEMBL11359",2.02 µM
4,"mu-(1,7-nanodiamine-N,N')bis-(cis-aminedichloroplatimum (II)), CHEMBL2146215",29 µM
5,"[Bis(aminomethyl)tetramethylenesilane]dichloropaltinum(II), CHEMBL2146205",36.8 µM
6,"[Bis(aminomethyl)dimethylsilane]dichloroplatinum (II), CHEMBL2146201",> 100 µM
7,"[Bis(aminomethyl)diethylsilane]tetrachloroplatinum(IV), CHEMBL2146203",15.5 µM
8,"[Bis(aminomethyl)ethylmethylsilane]tetrachloroplatinum(IV), CHEMBL2146192",16 µM
9,"cis-Bis[[(trimethylsilyl)methyl]amino]tetrachloroplatinum(IV), CHEMBL2146191",15.4 µM
10,"[Bis(aminomethyl)dimethylsilane]tetrachloroplatinum(IV), CHEMBL2146190",15.4 µM
11,"[Bis(aminomethyl)tetramethylenesilane]tetrachloropaltinum(IV), CHEMBL2146189",6.1 µM
